# Laboratory results taken from PubChem BioAssay (NCI).
# Compounds without any hit were thinned out: in the full panel of roughly 83,000, 20% have a hit.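 Growth was measured after 48 h exposure to one concentration of compound in 96-well plates. Values under 10 count as active.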 Values without a mark were called inactive. Active and inactive are the calls of the source.
# Columns and labels:
# Assay in all cases: NCI-60 one-dose screen, 48 h (100 = growth as untreated, 0 = no growth, -100 = all killed)
# Details in all cases: 10 µM unless noted
# SR leukemia = system: SR leukemia
# RPMI-8226 leukemia = system: RPMI-8226 leukemia
# OVCAR-8 ovarian = system: OVCAR-8 ovarian
# OVCAR-4 ovarian = system: OVCAR-4 ovarian
# SK-OV-3 ovarian = system: SK-OV-3 ovarian
# IGROV1 ovarian = system: IGROV1 ovarian
# OVCAR-3 ovarian = system: OVCAR-3 ovarian
# HS 578T breast = system: HS 578T breast
# NCI/ADR-RES ovarian = system: NCI/ADR-RES ovarian
# OVCAR-5 ovarian = system: OVCAR-5 ovarian
Compound,growth (SR leukemia),growth (RPMI-8226 leukemia),growth (OVCAR-8 ovarian),growth (OVCAR-4 ovarian),growth (SK-OV-3 ovarian),growth (IGROV1 ovarian),growth (OVCAR-3 ovarian),growth (HS 578T breast),growth (NCI/ADR-RES ovarian),growth (OVCAR-5 ovarian) [%]
COC(=O)[C@@H](CCCCNC(=O)[C@]12CCC(C)(C)C[C@@H]1C1=CC[C@@H]3[C@@]4(C)C/C(=C/c5ccco5)C(=O)C(C)(C)[C@@H]4CC[C@@]3(C)[C@]1(C)CC2)NC(=O)[C@]12CCC(C)(C)C[C@@H]1C1=CC[C@@H]3[C@@]4(C)C/C(=C/c5ccco5)C(=O)C(C)(C)[C@@H]4CC[C@@]3(C)[C@]1(C)CC2,87.9%,100%,104%,127%,106%,107%,115%,104%,112%,–
COC(=O)/C=C1/SC(=Nc2cccc(OC)c2)N(CCc2c[nH]c3ccc(O)cc23)C1=O,0.788% (active),16.2%,41.6%,49.4%,101%,51.8%,40.3%,66.5%,58.8%,–
O=[N+]([O-])c1ccc(O)cc1Br,99.1%,91.4%,100%,89.3%,101%,101%,106%,98.4%,98.9%,–
CC(C)=CCC[C@](C)(O)[C@H]1CC[C@]2(C)[C@@H]1CC[C@@H]1[C@@]3(C)C/C(=C/c4ccco4)C(=O)C(C)(C)[C@@H]3CC[C@]12C,113%,101%,104%,106%,109%,107%,103%,94.5%,104%,–
Clc1ccc2c(c1)C(c1c[nH]c3ccccc13)(c1c[nH]c3ccccc13)CCO2,63.8%,42.3%,58.6%,73.3%,–,85.8%,81.2%,76.6%,92.2%,–
CCCc1c(OC(=O)c2ccccc2)nc2[nH]c(=O)sc2c1C,115%,103%,102%,114%,95.8%,101%,103%,99.9%,97.9%,–
O=S(=O)(NCCCNc1nccc(-c2c(-c3ccc(F)c(O)c3)nc3sccn23)n1)c1ccccc1,33.9%,40.3%,54.2%,75.6%,78%,65%,66%,72.8%,100%,–
N#Cc1nc(-c2ccc(F)cc2)oc1S(=O)(=O)N1CCOCC1,-5.89% (active),41.2%,63.1%,60.9%,99.4%,78.3%,-88.4% (active),123%,91.1%,–
COc1ccc(C(=O)N2c3ccccc3Sc3ccccc32)c(OC)c1,22.4%,16.2%,27.9%,57.1%,36.9%,52.5%,-28% (active),14.7%,-0.356% (active),–
Cc1cc(N2CCCCC2)cc(C)c1-c1csc(NC(=O)c2ccncc2)n1,37.7%,37.5%,51.2%,24.2%,62.6%,64.4%,50.5%,75.2%,56.4%,–
COc1ccc(C(O)c2cc3c(N)c(C(=O)Nc4cccc(Br)c4)sc3nc2C)cc1 (stereo not given),8.67% (active),10.9%,13.1%,39.7%,–,11.4%,3.84% (active),-6% (active),13.1%,11.2
O=C1c2c(c3c4ccccc4[nH]c3c3ccc4ccccc4c23)C(=O)N1CCN1CCOCC1,13.1%,7.91% (active),31.5%,57.7%,81.2%,30%,44.1%,62.5%,21.1%,–
Cc1cccc(/C=C/c2c(C(=O)/C=C/c3ccccc3)c(C)nc3ccccc23)c1,11.8%,-11.6% (active),-13.7% (active),2.06% (active),33.7%,-27.6% (active),-50.6% (active),18.9%,-8.03% (active),–
O=C(Nc1cccc(-c2ccc(Cl)c(C(F)(F)F)c2)c1)C1CCN(Cc2cccc3cccnc23)CC1,-25.7% (active),-27.3% (active),-38.3% (active),17.4%,55.4%,-56.2% (active),-66.4% (active),5.48% (active),0.0048% (active),–
Cc1cn(-c2cc(NC(=O)c3cncc(C#Cc4cnc(N)c5ncccc45)c3)cc(C(F)(F)F)c2)cn1,62.7%,50.9%,64.5%,76.3%,106%,62.3%,92.1%,60.1%,86.9%,–
c1ccc([P+](c2ccccc2)(c2ccccc2)c2ccc3c4ccc([P+](c5ccccc5)(c5ccccc5)c5ccccc5)c5cccc(c6cccc2c63)c54)cc1,14.7%,-8.35% (active),14.2%,23.6%,-7.17% (active),6.28% (active),19.3%,15.8%,72%,–
Nc1cc(C(=O)NC[C@H]2CN(c3ccc(N4CCC(C(=O)O)CC4)cc3)C(=O)O2)ccc1Cl,95.4%,100%,103%,107%,113%,103%,114%,107%,103%,–
C#Cc1c2c(c(OC)c3c1OCO3)[C@H]([C@H]1OC(=O)c3c1ccc(OC)c3OC)N(C)CC2,9.19% (active),100%,95.2%,92.7%,89.5%,82.5%,87.1%,99.1%,59.6%,–
CCOC(=O)C/C(=N\Nc1cc(=O)[nH]c2ccc(Br)cc12)C(=O)OCC,40.8%,83.2%,98.6%,96.6%,105%,82.6%,100%,92%,93.4%,–
N#CC1=C(c2ccccc2)Nc2c(c(-c3ccc(Cl)cc3)nn2-c2ccccc2)C12C(=O)Nc1ccc(Cl)cc12 (stereo not given),53.9%,47.4%,84%,87.8%,90.8%,57.1%,88.1%,62.2%,87.8%,–
Nc1ncnc2c1N=C(c1ccc(Br)cc1)CC(c1cccc(Nc3ccnc4cc(C(F)(F)F)ccc34)c1)N2 (stereo not given),22.1%,12.7%,69.9%,76.8%,45.7%,65.7%,83.9%,65%,66.9%,–

Compound,growth (SR leukemia),growth (RPMI-8226 leukemia),growth (OVCAR-8 ovarian),growth (OVCAR-4 ovarian),growth (SK-OV-3 ovarian),growth (IGROV1 ovarian),growth (OVCAR-3 ovarian),growth (HS 578T breast),growth (NCI/ADR-RES ovarian),growth (OVCAR-5 ovarian) [%]
Cc1ccc2c(Cn3cc(CSc4nc5ccccc5o4)nn3)cc(=O)oc2c1,99.6%,100%,97.4%,107%,81%,107%,115%,107%,99.3%,–
CCN(CC)CC(O)COc1c(Br)c(Br)c(Br)c2c1OC(C)(C)C2 (stereo not given),16.7%,85.5%,126%,82.9%,97.9%,607%,14%,-69.4% (active),85%,–
CN(C)Cc1ccc(O)c(C(=O)O)c1,97.8%,104%,108%,118%,106%,95.6%,111%,109%,105%,–
O=c1[nH]c(-c2ccccc2)nc2sc3cc(O)ccc3c12,54.2%,82.3%,100%,80%,–,74.1%,93.4%,89%,95.5%,–
c1csc(-c2ccc(CNc3c4ccccc4nc4ccccc34)cc2)c1,-43.7% (active),-44.4% (active),55.6%,15.3%,65%,10%,9.5% (active),60.6%,11.2%,–
O=C(Nc1ccc(Oc2cccc(Cl)c2)c(Cl)c1)c1cccnc1,19.9%,11.9%,32.1%,47.8%,34.3%,42.1%,2.66% (active),31.1%,11.9%,–
NC(Cc1ccc(O)c([N+](=O)[O-])c1)C(=O)O (stereo not given),89.1%,95%,103%,95.2%,–,85%,105%,98.4%,99%,107
C=C(C)[C@@H]1CC[C@]2(CO)CC[C@]3(C)[C@H](CC[C@@H]4[C@@]5(C)CC[C@H](NCO)C(C)(C)[C@@H]5CC[C@]43C)[C@@H]12,-29.5% (active),-42% (active),-43.8% (active),-93.7% (active),-87.5% (active),-94.1% (active),-81.9% (active),-58.3% (active),-53.6% (active),–
Cc1ccc(NC(=O)c2sc3nc(C)c(Br)c(C)c3c2N)cc1,81.6%,83.3%,39.7%,11.7%,48.9%,51.8%,67%,31.8%,51.8%,–
COc1ccc(C2=C(Br)C(=O)c3nc(C)ccc3C2=O)cc1,17.3%,72.5%,88.8%,87.9%,85.1%,87.5%,40%,90.8%,97.4%,–
O=C(Nc1cccc2ccccc12)NC1CC1,109%,105%,101%,102%,97.1%,122%,114%,108%,111%,–
COc1ccc(\C=N/N=C(N)/C(N)=N\N=C/c2ccc(OC)cc2)cc1,46.9%,79.2%,117%,117%,96.1%,122%,108%,87.3%,107%,–
NC(=O)c1ccc(-c2c3ccccc3cc3c2ccc2ccccc23)cc1,15.9%,49.7%,77.4%,80%,69.5%,42.6%,3.85% (active),-12.4% (active),16.6%,–
COc1ccc(Nc2ncc(Br)c(NCCCNC(=O)C3CCCC3)n2)cc1,47%,49.3%,36.7%,56.7%,30.6%,14.1%,46.6%,29.2%,51.5%,–
CC(C)Cn1cnc2c(=O)[nH]c(N)nc21,90.3%,104%,97%,103%,78%,104%,109%,106%,105%,–
O=C(NNC(=O)c1ccc(NC(=O)c2ccccn2)cc1)Nc1ccc([N+](=O)[O-])cc1,109%,106%,104%,108%,106%,88.5%,109%,75.6%,106%,–
N=C(N)c1ccc(-c2ccc(-c3ccccc3)o2)cc1,-29.3% (active),-36.7% (active),-59.3% (active),-4.49% (active),–,-25.7% (active),-38.4% (active),-18.1% (active),-5.17% (active),–
O=c1c2ccccc2n2cnc3ccc(Cl)c1c32,44.9%,–,78.1%,82.6%,–,55.5%,85.2%,84.8%,86.7%,81.6
COc1cc2c(cc1OCCCN1CCN(CCCOc3cc4c(cc3OC)C(=O)N3CC(F)(F)C[C@H]3C=N4)CC1)N=C[C@@H]1CC(F)(F)CN1C2=O,37.5%,–,62.2%,83%,84.9%,60.9%,54.6%,-0.618% (active),111%,41.2
Cc1ccc(C2=Nc3c(N)ncnc3NC(c3cccc(Nc4ccnc5cc(C(F)(F)F)ccc45)c3)C2)cc1 (stereo not given),-19.3% (active),–,48.5%,45.6%,46.7%,44.7%,39.2%,43.3%,17.4%,75.2
